Test results published in PubChem BioAssay.
Active and inactive are the calls of the source.

Legend:
[1] = tested on: XIP peptide (Xip251-270) binding; test: XIP fragment 251-270 binding compounds – biochemical, small-molecule microarray, fluorescence 635/667 nm, 0.1 µg/mL protein, primary screen (AID 1182); details: fluorescent protein binding, 635 nm, higher = more signal, called active from +8 up or from −8 down
XIP peptide (Xip251-270) = test: compounds binding XIP fragment 251-270 – biochemical, small-molecule microarray, fluorescence 635/667 nm, 0.5 µg/mL protein, primary screen (AID 1183); details: fluorescence 635 nm, higher = more signal
[2] = blood-stage malaria parasite viability loss – strain 3D7, DAPI fluorescence, 100 nL, primary screen (AID 1184);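 also: parasites grown inside human red blood cells in medium with human serum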; details: P. falciparum 3D7 growth, 3 d, higher = more signal
[3] = biological target: Homeobox protein Hox-A13 (Mus musculus) (UniProt Q62424); test: disruptors of Hoxa13 oligonucleotide interaction – biochemical, fluorescence polarization, labeled oligonucleotide, primary screen (AID 1185); details: Hoxa13:DNA binding, 15 min, higher = more signal, called active from +8 up or from −8 down
Chain of Homeobox protein Hox-A13 (Mus musculus) (Q62424 whole entry, looked up): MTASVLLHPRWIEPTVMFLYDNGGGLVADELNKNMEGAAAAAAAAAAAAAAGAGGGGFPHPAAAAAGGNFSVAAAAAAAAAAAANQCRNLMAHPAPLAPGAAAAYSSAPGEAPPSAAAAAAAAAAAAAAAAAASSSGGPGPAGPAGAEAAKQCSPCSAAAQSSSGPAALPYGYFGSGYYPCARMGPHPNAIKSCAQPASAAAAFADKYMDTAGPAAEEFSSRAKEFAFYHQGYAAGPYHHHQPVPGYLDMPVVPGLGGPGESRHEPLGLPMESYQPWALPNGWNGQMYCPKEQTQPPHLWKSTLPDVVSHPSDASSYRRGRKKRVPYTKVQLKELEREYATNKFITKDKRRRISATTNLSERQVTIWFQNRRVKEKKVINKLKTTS

Compound: CC(C)=CCCC(C)=CCON=C1C[C@@H](O)[C@@H](O)[C@@H]2[C@@H]3C(=O)N(C4CCCCC4)C(=O)[C@@H]3CC[C@@H]12
- composite z-score [1]: -0.318 (inactive)
- composite z-score (XIP peptide (Xip251-270)): 0.426
- z-score [2]: 0.242
- z-score [3]: -2.99 (inactive)

Compound: CCOC(=O)[C@H](Cc1ccccc1)NC(=O)CCC1CC(OC(=O)NCCc2ccc(F)cc2)CC2(CCCC(COC(=O)NCCc3ccccc3OC)O2)O1 (stereo partly drawn)
- composite z-score [1]: -0.157 (inactive)
- composite z-score (XIP peptide (Xip251-270)): 0.525
- z-score [2]: -1.94
- z-score [3]: -2.27 (inactive)

Compound: COC(=O)[C@@H]1CC[C@H](C)[C@@H](c2ccc(C)cc2)N1C(=O)c1ccc(C=NO[C@H](C)c2cn([C@H](CO)Cc3ccccc3)nn2)cc1
- composite z-score [1]: -0.402 (inactive)
- composite z-score (XIP peptide (Xip251-270)): 0.658
- z-score [2]: -1.76
- z-score [3]: -5.94 (inactive)

Compound: COC(=O)CC=C[C@@H](C)[C@@H](C=NO[C@@H](C)c1cn([C@H](CO)Cc2ccccc2)nn1)NS(=O)(=O)c1ccc(C)cc1
- composite z-score [1]: -0.294 (inactive)
- composite z-score (XIP peptide (Xip251-270)): 0.464
- z-score [2]: 0.281
- z-score [3]: -4.93 (inactive)

Compound: CC(C)=CCCC(C)=CCON=C1C[C@@H](O)[C@@H](O)[C@@H]2[C@@H]3C(=O)N(C[C@@H]4CCCO4)C(=O)[C@@H]3CC[C@H]12
- composite z-score [1]: 0.243 (inactive)
- composite z-score (XIP peptide (Xip251-270)): 0.378
- z-score [2]: -0.0721
- z-score [3]: -3.8 (inactive)

Compound: CO[C@@H]1COC(=O)[C@@H]2CCCN2C(=O)[C@@H](C)COC(=O)CC=C[C@H]1C
- composite z-score [1]: 0.523 (inactive)
- composite z-score (XIP peptide (Xip251-270)): 0.569
- z-score [2]: 0.442
- z-score [3]: -0.236 (inactive)

Compound: COC(=O)[C@H](C)NC(=O)CCC1CC(OC(=O)NCc2ccc3c(c2)OCO3)CC2(CCCC(COC(=O)NCC3CCCCC3)O2)O1 (stereo partly drawn)
- composite z-score [1]: 0.655 (inactive)
- composite z-score (XIP peptide (Xip251-270)): 0.555
- z-score [2]: -1.87
- z-score [3]: -4.19 (inactive)
